Source: the supplement of paper PMC10338343
± gives the standard deviation.

How the values were obtained:
[1] = system: MILI (PIWIL2) piRISC loaded with L1MC piRNA (26 nt); assay: pre-steady-state target cleavage rate (min^-1); guide: L1MC piRNA 5'p-UAACUAAAUACUAUGCAAGCUGUAGG; higher = faster piRNA-guided slicing of the target
Outline: (§1)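 Cleave-'n-Seq used a transcribed, DNA-blocked target RNA library at 0.1 nM and active affinity-purified piRISC with one synthetic guide at 1 nM, with or without 500 nM GTSF1 partner protein, in HEPES–potassium acetate buffer at 33 °C for 0–8 or 0–960 min. Uncleaved targets were sequenced and normalised to depth and to weakly complementary targets, and three trials were pooled with k3 capped at 0.0001 min^-1. The pre-steady-state cleavage rate was estimated by a burst-and-steady-state fit.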

[2] = system: EfPiwi piRISC loaded with L1MC piRNA (26 nt); assay: pre-steady-state target cleavage rate (min^-1); auxiliary factor: 500 nM Ephydatia muelleri Gtsf1; guide: L1MC piRNA 5'p-UAACUAAAUACUAUGCAAGCUGUAGG; MIWI and MILI are mouse PIWI proteins and EfPiwi is from a freshwater sponge; tags in brackets are library labels; higher = faster piRNA-guided slicing of the target
Outline: as §1

[3] = auxiliary factor: 500 nM mouse GTSF1
[4] = auxiliary factor: none (no GTSF1)

Row | Sequence | pre-steady-state target cleavage rate [1, 3] | pre-steady-state target cleavage rate [1, 4] | pre-steady-state target cleavage rate [2]
1 | UCCUCCUACUGCUUGCAUUGUAUUUAGUUA | 0.212 ± 0.013 | 0.00808 ± 0.0019 | 0.0605 ± 0.016
2 | UCCUGGAUGUGCUGUGCAUAGUAUUUAGUUA | 0.131 ± 0.015 | 0.00886 ± 0.004 | 0.00568 ± 0.0024
3 | UCCUGGAUGUCCUUGCAUAGUAUUUAGUAA | 0.117 ± 0.019 | 0.00376 ± 0.0019 | 0.00321 ± 0.0025
4 | UCCUGGUACAGCUUCAUAGUAUUUAGUUA | 0.209 ± 0.027 | 0.00866 ± 0.0031 | 0.0159 ± 0.0055
5 | UCCUGCUACAGCUUGCAAAGUAUUUUGUUA | 0.139 ± 0.026 | 0.00325 ± 0.0025 | 0.00625 ± 0.0028
6 | UCCUGGAUCAGCUAGCUUAGUAUUUAGUUA | 0.214 ± 0.018 | 0.00868 ± 0.002 | 0.00676 ± 0.0036
